Experimental data reported in PubChem BioAssay (Tox21).
Results filed as inconclusive are left out. Activity calls are given as the source filed them. Unless noted, calls follow the shape of the dose curve; as a rule, active = well fitted curve in the direction sought with a large enough effect in the repeat runs; inconclusive = weak or mixed curves; inactive = no such curve, though single readings can be large; an effect the other way counts as inactive or inconclusive.

Tests used:
[1] = qHTS assay to identify small molecule antagonists of the estrogen related receptor (ERR) signaling pathway from Tox21 library - cell viability counter screen (AID 1224834); also: nearly all actives have a fitted effect of over 30% in size; also: potency is read from the fitted curve at half-maximal effect
In short: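 Counter screen run in ERR cells (2,000 cells/well): cells pre-incubated 6 h, then treated with compounds for 17.5 h at 37 C. Fluorescence was read 30 min after CellTiter-Fluor addition.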

[2] = target: Luciferin 4-monooxygenase (Photinus pyralis) (UniProt P08659); test: qHTS assay to identify small molecule inhibitors of firefly luciferase (AID 1224835); also: nearly all actives have a fitted effect of over 25% in size; also: potency is read from the fitted curve at half-maximal effect
Chain of Luciferin 4-monooxygenase (Photinus pyralis) (P08659 whole entry, looked up): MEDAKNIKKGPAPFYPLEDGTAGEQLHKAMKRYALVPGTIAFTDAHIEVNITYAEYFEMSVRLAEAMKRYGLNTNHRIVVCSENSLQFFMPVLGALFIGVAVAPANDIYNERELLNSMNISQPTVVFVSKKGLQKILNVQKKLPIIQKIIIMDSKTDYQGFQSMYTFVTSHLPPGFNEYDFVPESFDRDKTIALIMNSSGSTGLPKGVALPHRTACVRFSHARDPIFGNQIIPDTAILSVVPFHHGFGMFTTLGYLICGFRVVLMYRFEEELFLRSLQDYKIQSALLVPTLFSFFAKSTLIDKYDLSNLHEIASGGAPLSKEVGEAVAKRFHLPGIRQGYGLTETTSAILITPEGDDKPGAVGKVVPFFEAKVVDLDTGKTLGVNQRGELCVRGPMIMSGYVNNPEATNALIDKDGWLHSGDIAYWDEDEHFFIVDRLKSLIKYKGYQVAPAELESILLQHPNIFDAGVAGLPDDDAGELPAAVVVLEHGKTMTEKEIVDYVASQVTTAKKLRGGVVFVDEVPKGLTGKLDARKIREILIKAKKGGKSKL
In short: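 Inhibition of purified Photinus luciferase is measured by luminescence. Substrate levels (D-luciferin, ATP) sit at their KM values. Each compound is tested in a concentration series.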

[3] = qHTS assay to identify small molecule agonists of the constitutive androstane receptor (CAR) signaling pathway - cell viability counter screen (AID 1224836); also: nearly all actives have a fitted effect of over 45% in size; also: potency is read from the fitted curve at half-maximal effect
In short: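 Double-stable HepG2 hepatoma cells (hCAR plus CYP2B6-2.2kb) are treated for 23 h at 37 C with test compounds in 15-point concentration series. PK11195 at 0.75 uM final is co-added. Cell viability is quantified by CellTiter-Fluor.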

[4] = qHTS assay to identify small molecule antagonists of the constitutive androstane receptor (CAR) signaling pathway - cell viability counter screen (AID 1224837); also: nearly all actives have a fitted effect of over 45% in size; also: potency is read from the fitted curve at half-maximal effect
In short: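 CITCO at 50 nM final was added alongside compounds (15 concentrations) to double-stable hCAR/CYP2B6-2.2kb HepG2 cells. Following 23 hr at 37 C, cell viability was quantified by CellTiter-Fluor fluorescence intensity.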

[5] = target: Nuclear receptor subfamily 1 group I member 3 (Homo sapiens) (UniProt Q14994); test: qHTS assay to identify small molecule antagonists of the constitutive androstane receptor (CAR) signaling pathway (AID 1224838); also: nearly all actives have a fitted effect of over 40% in size; also: potency is read from the fitted curve at half-maximal effect
Chain of Nuclear receptor subfamily 1 group I member 3 (Homo sapiens) (Q14994 whole entry, looked up): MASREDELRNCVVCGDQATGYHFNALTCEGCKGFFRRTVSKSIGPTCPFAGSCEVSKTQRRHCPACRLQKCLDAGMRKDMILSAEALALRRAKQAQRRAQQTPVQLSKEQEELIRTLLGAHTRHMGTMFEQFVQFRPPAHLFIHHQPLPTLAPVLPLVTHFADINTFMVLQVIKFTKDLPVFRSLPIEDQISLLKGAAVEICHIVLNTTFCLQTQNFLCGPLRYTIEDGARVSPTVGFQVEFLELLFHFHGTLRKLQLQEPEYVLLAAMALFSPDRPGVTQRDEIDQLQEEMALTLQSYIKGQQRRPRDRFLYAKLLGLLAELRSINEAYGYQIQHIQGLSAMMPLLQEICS
In short: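 Inhibition of CITCO-driven (50 nM final) CYP2B6 reporter expression is measured in HepG2 cells stably carrying hCAR. Fifteen compound concentrations are applied for 24 h at 37 C, followed by luciferase luminescence.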

[6] = target: Nuclear receptor subfamily 1 group I member 3 (Homo sapiens) (UniProt Q14994); test: qHTS assay to identify small molecule agonists of the constitutive androstane receptor (CAR) signaling pathway (AID 1224839); also: nearly all actives have a fitted effect of over 15% in size; also: potency is read from the fitted curve at half-maximal effect
In short: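 Readout: firefly luciferase luminescence via ONE-Glo. System: HepG2 double-stable for hCAR and CYP2B6-2.2kb. Conditions: 15-point compound titration, PK11195 at 0.75 uM final, 24 h incubation.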

[7] = qHTS assay to identify small molecule antagonists of the estrogen related receptor signaling pathway with the pleiotropic PPARgamma coactivator (PGC) from Tox21 10K library - cell viability counter screen (AID 1224840; active = well fitted cell-killing curve with a large enough effect in the repeat runs, not every such curve was filed as active; also: nearly all actives have a fitted effect of over 40% in size; also: potency is read from the fitted curve at half-maximal effect)
In short: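 Readout: fluorescence intensity from CellTiter-Fluor after 30 min at 37 C/5% CO2. Preceded by 17.5 h treatment of PGC/ERR cells with DMSO-dissolved compounds, added 6 h post-seeding.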

[8] = qHTS assay to identify small molecule agonists of the estrogen related receptor signaling pathway with the pleiotropic PPARgamma coactivator (PGC) from Tox21 10K library (AID 1224842); also: nearly all actives have a fitted effect of over 15% in size
In short: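 Luminescence from One-Glo (30 min, room temperature) measured after PGC/ERR cells had 18 h at 37 C with pinned compound (23 nL in DMSO). Cells had been seeded at 2,000 per well and pre-incubated 6 h.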

[9] = target: Thyrotropin receptor (Homo sapiens) (UniProt P16473); test: qHTS assay to identify small molecule agonists of the thyroid stimulating hormone receptor (TSHR) signaling pathway (AID 1224843; calls by dose curve; also: nearly all actives have a fitted effect of over 45% in size)
Chain of Thyrotropin receptor (Homo sapiens) (P16473 whole entry, looked up): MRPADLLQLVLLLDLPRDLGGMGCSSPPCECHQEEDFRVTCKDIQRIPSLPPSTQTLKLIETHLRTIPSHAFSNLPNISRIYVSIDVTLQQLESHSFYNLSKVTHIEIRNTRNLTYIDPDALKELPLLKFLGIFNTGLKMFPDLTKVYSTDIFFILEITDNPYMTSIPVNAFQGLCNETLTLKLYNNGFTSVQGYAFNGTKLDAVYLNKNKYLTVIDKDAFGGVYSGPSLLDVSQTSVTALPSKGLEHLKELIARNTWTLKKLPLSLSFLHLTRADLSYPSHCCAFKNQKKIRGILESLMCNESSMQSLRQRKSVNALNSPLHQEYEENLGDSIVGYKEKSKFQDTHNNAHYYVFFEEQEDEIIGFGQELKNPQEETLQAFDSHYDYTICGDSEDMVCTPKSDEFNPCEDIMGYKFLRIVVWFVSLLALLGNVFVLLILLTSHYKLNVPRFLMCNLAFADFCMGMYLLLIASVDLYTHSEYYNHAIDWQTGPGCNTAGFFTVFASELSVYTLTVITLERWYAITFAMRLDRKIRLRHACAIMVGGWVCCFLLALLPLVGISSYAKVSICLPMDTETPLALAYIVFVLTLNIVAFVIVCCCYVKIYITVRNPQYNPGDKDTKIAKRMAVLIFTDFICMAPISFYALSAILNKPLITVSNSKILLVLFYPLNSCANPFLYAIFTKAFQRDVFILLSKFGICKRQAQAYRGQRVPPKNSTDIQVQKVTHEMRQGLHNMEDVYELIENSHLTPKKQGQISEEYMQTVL
In short: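 Agonist activity read as cAMP rise via d2/cryptate HTRF competition, 1 h room-temperature detection, in HEK293 cells expressing TSHR. Fifteen-point titrations, each run in triplicate, with a 30 min room-temperature incubation beforehand.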

[10] = qHTS assay to identify small molecule agonists of the hypoxia (HIF-1) signaling pathway - cell viability counter screen (AID 1224844; calls by dose curve; also: nearly all actives have a fitted effect of over 50% in size)
In short: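 In this counter screen, HRE-bla ME-180 cell viability after 17 hrs of compound exposure at 37C was read by CellTiter-Glo luminescence, multiplexed with the beta-lactamase reporter measurement.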

[11] = qHTS assay to identify small molecule agonists of H2AX (AID 1224845; active = well fitted activation curve with a large enough effect in the signal ratio in the repeat runs, not every such curve was filed as active; the % refers to the signal ratio)
In short: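 Phospho-H2AX Ser139 measured by HTRF (ex 320 nm; em 665 and 620 nm) after 24 hr antibody incubation. Compounds, 15 concentrations, 0.76% DMSO, were applied to CHO-K1 cells for 3hr at 37C before lysis.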

[12] = qHTS assay to identify small molecule agonists of the hypoxia (HIF-1) signaling pathway (AID 1224846; active = well fitted activation curve with a large enough effect in the signal ratio in the repeat runs, not every such curve was filed as active; the % refers to the signal ratio)
In short: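 ME-180 HRE-bla reporter cells; compounds in DMSO, 17 h at 37C; read-out beta-lactamase via CCF4-AM FRET.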

[13] = qHTS assay to identify small molecule agonists of H2AX - cell viability counter screen (AID 1224847; calls by dose curve; also: nearly all actives have a fitted effect of over 30% in size; also: potency is read from the fitted curve at half-maximal effect)
In short: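 For this counter screen, overnight-attached CHO-K1 cells received test compounds (15 concentrations, 0.76% DMSO final); 3 hr later at 37C, CellTiter-Glo reagent was added and luminescence recorded after 30 min at room temperature.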

[14] = qHTS assay to identify small molecule antagonists of the estrogen related receptor (ERR) signaling pathway from Tox21 library (AID 1224848); also: nearly all actives have a fitted effect of over 50% in size; also: potency is read from the fitted curve at half-maximal effect
In short: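 Luciferase luminescence (ONE-Glo, 30 min room temperature) was the read-out. Cells of the NTP-supplied ERR line, 2,000 per well, were given 6 h at 37 C before compound addition in DMSO and 18 h exposure at 37 C.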

[15] = qHTS assay to identify small molecule agonists of the estrogen related receptor (ERR) signaling pathway from Tox21 library (AID 1224849; calls by dose curve; also: nearly all actives have a fitted effect of over 15% in size); conditions: ERR reporter cell line, ONE-Glo luciferase, 18 h
In short: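 Luciferase activity in ERR pathway reporter cells served as the agonist readout; exposure lasted 18 h at 37 C, with ONE-Glo detection after 30 min at room temperature.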

[16] = qHTS RealTime-Glo MT Cell Viability Assay in HepG2 cells - 24 hour (AID 1224867); also: nearly all actives have a fitted effect of over 50% in size; also: potency is read from the fitted curve at half-maximal effect
In short: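 Tox21 10K library screened in qHTS format on HepG2 cells carrying RealTime-Glo reagents. Compounds were added after a 5 h preincubation, and the luminescent signal from continuous culture was measured repeatedly during 40 h treatment.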

[17] = A CellTox Green Cytotoxicity Assay to monitor cytotoxicity in HEK293 cells - 0 hour (AID 1224869); also: nearly all actives have a fitted effect of over 50% in size
In short: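 Real-time, in one plate: 600 HEK293 cells/well with dead-cell DNA dye, pinned compound after 5 h, 37 C incubation over 40 h; viable cells give no appreciable fluorescence.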

[18] = qHTS assay to identify small molecule antagonists of the estrogen related receptor signaling pathway with the pleiotropic PPARgamma coactivator (PGC) from Tox21 10K library (AID 1224841; call rule not given here)
In short: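 One-Glo luminescence, measured after half an hour at room temperature, quantified reporter output of PGC/ERR cells. These had been plated at 2,000 per well, incubated 6 h, dosed with compounds in DMSO, then kept 18 h at 37 C.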

[19] = qHTS RealTime-Glo MT Cell Viability Assay in HEK293 cells - 32 hour (AID 1224868); also: nearly all actives have a fitted effect of over 50% in size; also: potency is read from the fitted curve at half-maximal effect
In short: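 Luminescence generated by NanoLuc from substrate produced by living HEK293 cells served as the viability signal. Each value reflects the reading at its stated time point during continuous 40 h compound exposure at 37 C.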

[20] = qHTS RealTime-Glo MT Cell Viability Assay in HepG2 cells - 40 hour (AID 1224870); also: nearly all actives have a fitted effect of over 50% in size; also: potency is read from the fitted curve at half-maximal effect
In short: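 Real-time viability: cells seeded at 600 per well together with NanoLuc and cell-permeant prosubstrate, compounds added after 5 h incubation. Luminescence tracked at 0, 8, 16, 24, 32 and 40 h of exposure.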
% is scaled to controls: 0 for no effect and ±100 for the full control effect.

CC(=O)c1ccc(C(C)=O)cc1
inactive: Potency [1] | Potency [2] | Potency [3] | Potency [4] | Potency [5] | Potency [6] | Potency [7] | Potency [8] | Potency [9] | Potency [10] | Potency [11] | Potency [12] | Potency [13] | Potency [14] | activity change, positive = activation ([15]; at 92.4 µM (top of the series)) -2.27% | Potency [16] | Potency [17]

O=C(O)c1cccc(C(F)(F)F)c1
inactive: Potency [1] | Potency [2] | Potency [3] | Potency [4] | Potency [5] | Potency [6] | Potency [7] | Potency [18] | Potency [8] | Potency [9] | Potency [10] | Potency [12] | Potency [13] | Potency [14] | activity change, positive = activation ([15]; at 92.4 µM (top of the series)) -2.71% | Potency [16] | Potency [19] | Potency [17] | Potency [20]

COC1=C(OC)C(=O)C(CCCCCCCCCCO)=C(C)C1=O
inactive: Potency [2] | Potency [3] | Potency [4] | Potency [5] | Potency [6] | Potency [7] | Potency [8] | activity change, positive = activation ([15]; at 42.5 µM (top of the series)) -46.7% | Potency [16] | Potency [17] | Potency [20]
active: Potency [1] 23.7 µM | Potency [14] 18.8 µM | Potency [19] 5.35 µM

CCCCCCCCCCC[C@@H](C[C@@H]1OC(=O)[C@H]1CCCCCC)OC(=O)[C@H](CC(C)C)NC=O
active: Potency [19] 9.52 µM
inactive: Potency [1] | Potency [2] | Potency [3] | Potency [4] | Potency [5] | Potency [6] | Potency [7] | Potency [9] | Potency [10] | Potency [12] | Potency [16] | Potency [17]

OC/C=C/CO
inactive: Potency [1] | Potency [2] | Potency [3] | Potency [4] | Potency [5] | Potency [6] | Potency [7] | Potency [9] | Potency [10] | Potency [12] | Potency [13] | Potency [16] | Potency [17] | Potency [20]

CC1(C)CC(O)CC(C)(C)N1
inactive: Potency [1] | Potency [2] | Potency [3] | Potency [4] | Potency [5] | Potency [6] | Potency [7] | Potency [9] | Potency [10] | Potency [11] | Potency [12] | Potency [13] | Potency [16] | Potency [17] | Potency [20]

C=CC(C)(CCC=C(C)C)OC=O (stereo not drawn)
inactive: Potency [1] | Potency [2] | Potency [3] | Potency [4] | Potency [5] | Potency [6] | Potency [7] | Potency [8] | Potency [9] | Potency [10] | Potency [11] | Potency [12] | Potency [13] | Potency [14] | activity change, positive = activation ([15]; at 92.4 µM (top of the series)) 1.64% | Potency [16] | Potency [19] | Potency [17] | Potency [20]

O=C(O)c1ccc2cc(C(=O)O)ccc2c1
inactive: Potency [1] | Potency [2] | Potency [3] | Potency [4] | Potency [5] | Potency [6] | Potency [7] | Potency [9] | Potency [10] | Potency [12] | Potency [13] | Potency [16] | Potency [19] | Potency [17] | Potency [20]

Cc1c(F)c(N2CCNC(C)C2)cc2c1c(=O)c(C(=O)O)cn2C1CC1 (stereo not drawn)
inactive: Potency [1] | Potency [2] | Potency [3] | Potency [4] | Potency [5] | Potency [6] | Potency [7] | Potency [18] | Potency [9] | Potency [10] | Potency [11] | Potency [12] | Potency [13] | Potency [14] | activity change, positive = activation ([15]; at 42.5 µM (top of the series)) 9.53% | Potency [16] | Potency [17] | Potency [20]

CCCCCCCCCCCC(=O)OCC(C)OC(=O)CCCCC(=O)O (stereo not drawn)
inactive: Potency [1] | Potency [2] | Potency [3] | Potency [4] | Potency [5] | Potency [6] | Potency [7] | Potency [8] | Potency [9] | Potency [11] | Potency [13] | Potency [14] | activity change, positive = activation ([15]; at 42.5 µM (top of the series)) -2.88% | Potency [16] | Potency [19] | Potency [17] | Potency [20]

COc1cc(C)ccc1O
inactive: Potency [1] | Potency [2] | Potency [3] | Potency [4] | Potency [5] | Potency [6] | Potency [7] | Potency [8] | Potency [9] | Potency [10] | Potency [11] | Potency [12] | Potency [13] | Potency [14] | activity change, positive = activation ([15]; at 92.4 µM (top of the series)) 5.96% | Potency [16] | Potency [19] | Potency [17] | Potency [20]

O=C(O)c1cc(O)c2ccccc2c1O
active: Potency [1] 27.3 µM | Potency [2] 31.7 µM | Potency [3] 21.7 µM | Potency [4] 24.3 µM | Potency [5] 38.6 µM | Potency [6] 1.54 µM | Potency [7] 30.6 µM | Potency [13] 50.5 µM | Potency [14] 61.1 µM | Potency [16] 19.5 µM | Potency [19] 43.6 µM | Potency [20] 21.9 µM
inactive: Potency [8] | activity change, positive = activation ([15]; at 92.4 µM (top of the series)) -58.1% | Potency [17]

CCC(=O)OC(=O)CC
inactive: Potency [1] | Potency [2] | Potency [3] | Potency [4] | Potency [5] | Potency [6] | Potency [7] | Potency [9] | Potency [10] | Potency [11] | Potency [12] | Potency [13] | Potency [16] | Potency [19] | Potency [17] | Potency [20]

Cc1ccc(N/N=c2\c(=O)cc/c(=N\Nc3ccc(S(=O)(=O)O)cc3)c2=O)c(C)c1
inactive: Potency [5] | Potency [6] | Potency [8] | Potency [9] | Potency [10] | Potency [12] | Potency [14] | activity change, positive = activation ([15]; at 92.4 µM (top of the series)) -2.81% | Potency [16] | Potency [19] | Potency [17] | Potency [20]
active: Potency [1] 30.6 µM | Potency [2] 28.3 µM | Potency [3] 30.6 µM | Potency [4] 48.6 µM | Potency [7] 30.6 µM
